Among the data in PubChem BioAssay (EPA / NIEHS) are AC50 and outcome values, retold here.

The source made the active and inactive calls. Rule for the calls: active = hit-call score of the fitted dose curve at least 0.9, where 1 is the maximum; inactive = score below 0.9.

Assay [1] is described as follows: ATG_GLI_CIS: Attagene CIS-FACTORIAL HepG2 Assay for human Zinc Finger Protein GLI1 (AID 2282945). As to conditions: HepG2, Attagene cis-factorial reporter mRNA, GLI element; actives raise or lower the signal. In a few lines:
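Bidirectional curve fits relative to DMSO, using reporter mRNA levels from RT-PCR plus capillary electrophoresis. Cells were HepG2 transiently carrying cis-regulated reporter constructs, harvested 24 h after dosing.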

Assay [2] can be described thus: ATG_ISRE_CIS: Attagene CIS-FACTORIAL HepG2 Assay for human Interferon Regulatory Factor 1 (IRF1) binding to an Interferon-Stimulated Response Element (ISRE) (AID 2282948). As to conditions: HepG2 ISRE cis-reporter (Attagene), mRNA transcription readout; actives raise or lower the signal. In outline: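 Read-out: fluorescent RT-PCR products resolved by capillary electrophoresis, reporting endogenous transcription factor activity via ISRE-driven reporter mRNA in transfected HepG2 cells dosed for 24 h; gain or loss fitted relative to DMSO.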

Assay [3] can be described thus: ATG_M_32_CIS: Attagene CIS-FACTORIAL HepG2 Assay for M32 Transcription Factor (Internal Marker) (AID 2282949).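 Note: background control marker of the multiplexed CIS panel rather than a real target.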 The note with it: HepG2 Attagene cis-factorial M32 reporter, mRNA; actives raise or lower the signal. In a few lines:
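Using DMSO as baseline, bidirectional curve fits were applied to reporter mRNA signals. These came from transiently transfected HepG2 cells exposed for 24 h, with RNA analysed by RT-PCR, FAM primer extension, HpaI digestion and CE.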

Assay [4] is described as follows: ATG_M_06_CIS: Attagene CIS-FACTORIAL HepG2 Assay for M06 Transcription Factor (Internal Marker) (AID 2282950). As to conditions: HepG2 Attagene CIS-FACTORIAL M06 internal marker reporter; actives raise or lower the signal. In a few lines: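 Steps: transfect HepG2 with multiplexed cis-element reporter constructs; dose chemical 24 h; extract RNA with DNase treatment; reverse-transcribe, PCR-amplify, 6-FAM label, HpaI digest; separate fragments by capillary electrophoresis. Activity fitted both directions versus DMSO.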

Assay [5] has as its target Hypoxia-inducible factor 1-alpha (Homo sapiens) (UniProt Q16665). The assay can be described thus: ATG_HIF1a_CIS: Attagene CIS-FACTORIAL HepG2 Assay for human Hypoxia Inducible Factor 1 (HIF1A) (AID 2282951). As to conditions: HepG2 Attagene cis-factorial HIF1a reporter transcription; actives raise or lower the signal. In outline: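 HepG2, transient cis-reporter library, 24 h dosing. RNA → RT (oligo dT) → PCR → 6-FAM primer extension → HpaI → CE. Bidirectional curve fit vs DMSO.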

Assay [6] concerns the target Hepatocyte nuclear factor 6 (Homo sapiens) (UniProt Q9UBC0). The assay can be described thus: ATG_HNF6_CIS: Attagene CIS-FACTORIAL HepG2 Assay for human Hepatocyte Nuclear Factor 6 (HNF6) (AID 2282952). As to conditions: HepG2 Attagene cis-factorial HNF6 reporter transcription; actives raise or lower the signal. In a few lines:
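Using cis-element reporters in HepG2 liver cells, the assay tracks endogenous factor-driven transcription 24 h post-dosing. Signal comes from 6-FAM-labelled, HpaI-digested RT-PCR fragments, with gain or loss scored against DMSO.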

In assay [7] the target is Heat shock factor protein 1 (Homo sapiens) (UniProt Q00613). In words: ATG_HSE_CIS: Attagene CIS-FACTORIAL HepG2 Assay for human Heat Shock Transcription Factor 1 (HSE) (AID 2282953). As to conditions: HepG2 HSE cis-reporter, Attagene RNA transcription; actives raise or lower the signal. In outline: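 Cells were transfected with cis-element-driven reporter constructs, dosed for 24 h, then total RNA was reverse-transcribed and reporter cDNA amplified, FAM-labelled and digested with HpaI. Fragments were resolved by capillary electrophoresis; gain or loss was fitted against DMSO.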
Heat shock factor protein 1 (Homo sapiens), sequence (Q00613 whole entry, looked up, the tested form may be a part): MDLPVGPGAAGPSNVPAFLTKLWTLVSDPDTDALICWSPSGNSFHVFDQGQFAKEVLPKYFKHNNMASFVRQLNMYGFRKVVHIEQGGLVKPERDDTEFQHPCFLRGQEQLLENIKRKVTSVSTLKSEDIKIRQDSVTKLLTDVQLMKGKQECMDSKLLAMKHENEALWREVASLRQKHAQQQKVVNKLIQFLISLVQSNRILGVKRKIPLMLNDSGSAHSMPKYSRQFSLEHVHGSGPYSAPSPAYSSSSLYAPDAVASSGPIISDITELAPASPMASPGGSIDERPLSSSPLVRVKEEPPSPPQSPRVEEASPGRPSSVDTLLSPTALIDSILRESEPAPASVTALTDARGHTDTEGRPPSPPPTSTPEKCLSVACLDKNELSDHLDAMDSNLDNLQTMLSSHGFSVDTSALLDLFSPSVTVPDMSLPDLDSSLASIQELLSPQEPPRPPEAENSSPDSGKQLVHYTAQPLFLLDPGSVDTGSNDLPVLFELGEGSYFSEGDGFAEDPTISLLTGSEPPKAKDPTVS

The nature of assay [8]: ATG_MRE_CIS: Attagene CIS-FACTORIAL HepG2 Assay for human Metal Responsive Element (MRE) (AID 2282954). As to conditions: HepG2 MRE cis-reporter transcription, Attagene multiplex; actives raise or lower the signal. In outline: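 Multiplexed cis-reporter assay in human HepG2 liver cells, 24 h incubation with test chemical. Reporter transcripts measured by RT-PCR and capillary electrophoresis; values from bidirectional curve fitting versus DMSO.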

Assay [9] is described as follows: ATG_PBREM_CIS: Attagene CIS-FACTORIAL HepG2 Assay for human Phenobarbital-responsive Enhancer Module (PBREM) (AID 2282955). As to conditions: HepG2 PBREM cis-reporter, Attagene multiplexed transcription; actives raise or lower the signal. In a few lines: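 HepG2, transient MRTU transfection, 24 h dosing; RNA → oligo(dT) RT → PCR → 6-FAM extension → HpaI → CE. Bidirectional fit vs DMSO.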

The target in assay [10] is Paired box protein Pax-6 (Homo sapiens) (UniProt P26367). In words: ATG_Pax6_CIS: Attagene CIS-FACTORIAL HepG2 Assay for human Paired Box 6 (PAX6) (AID 2282956). The note with it: HepG2 CIS-FACTORIAL PAX6 reporter transcription, RNA readout; actives raise or lower the signal. In outline:
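Readout: reporter transcript fluorescence after RT-PCR and capillary electrophoresis. Cells: HepG2, transiently transfected with cis-regulated MRTUs. Exposure 24 h. Gain or loss of signal fitted bidirectionally relative to DMSO.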

Assay [11] in a line: ATG_PXRE_CIS: Attagene CIS-FACTORIAL HepG2 Assay for human Pregnane X Receptor Element (PXRE) (AID 2282957). The note with it: HepG2 Attagene CIS-FACTORIAL PXRE reporter, mRNA; actives raise or lower the signal. In outline:
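Using HepG2 transfected with multiple reporter transcription units, endogenous factor-driven transcription was scored as reporter mRNA after 24 h exposure.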

Assay [12] can be described thus: ATG_RORE_CIS: Attagene CIS-FACTORIAL HepG2 Assay for human RAR-related Orphan Receptor Element (RORE) (AID 2282959). As to conditions: HepG2 Attagene cis-factorial RORE reporter, mRNA; actives raise or lower the signal. In a few lines:
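Multiplexed reporter assay measuring mRNA induction from a cis promoter element in transiently transfected HepG2 cells after 24 h treatment. Detection via RT-PCR and capillary electrophoresis fluorescence; DMSO serves as baseline.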

Assay [13] in a line: ATG_Sox_CIS: Attagene CIS-FACTORIAL HepG2 Assay for human SRY-box transcription factor (SOX) (AID 2282960). The note with it: HepG2 Attagene cis-factorial SOX reporter, mRNA; actives raise or lower the signal. In a few lines:
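Cells were transfected with reporter constructs under cis-regulatory promoters, then exposed to chemicals for 24 h. Reporter transcripts were quantified by fluorescence after RT-PCR and capillary electrophoresis; activity was fitted in both directions against DMSO.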

Assay [14] deals with Transcription factor Sp1 (Homo sapiens) (UniProt P08047). In words: ATG_Sp1_CIS: Attagene CIS-FACTORIAL HepG2 Assay for human Specificity Protein 1 (Sp1) (AID 2282961). The note with it: HepG2 Sp1 cis-reporter transcription, actives raise or lower the signal. In outline:
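Measures mRNA induction of an Sp1-linked reporter in HepG2 cells 24 h post-dosing. Multiplexed reporters read by RT-PCR and capillary electrophoresis; DMSO serves as negative control and baseline.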

Assay [15] can be described thus: ATG_SREBP_CIS: Attagene CIS-FACTORIAL HepG2 Assay for human Sterol Regulatory Element Binding (SREBP) (AID 2282962). As to conditions: HepG2 Attagene cis-factorial SREBP reporter, mRNA; actives raise or lower the signal. In outline:
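Readout: fluorescent reporter-transcript peaks resolved by capillary electrophoresis after RT-PCR. Cells were human HepG2 carrying transfected cis-promoter reporter constructs, dosed for 24 h. Gain or loss of signal was fitted against DMSO controls.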

Assay [16] addresses Signal transducer and activator of transcription 3 (Homo sapiens) (UniProt P40763). The assay can be described thus: ATG_STAT3_CIS: Attagene CIS-FACTORIAL HepG2 Assay for human Signal Transducer and Activator of Transcription 3 (STAT3) (AID 2282963). As to conditions: HepG2, Attagene cis-factorial STAT3 reporter transcription; actives raise or lower the signal. In a few lines: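 Cis-factorial format: endogenous transcription factors in HepG2 drive transfected reporter units. After 24 h treatment, reporter RNA was reverse-transcribed, amplified, FAM-labelled and HpaI-digested before CE analysis; activity scored in both directions against DMSO.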

Assay [17] is described as follows: ATG_TA_CIS: Attagene CIS-FACTORIAL HepG2 Assay for human TA Basal Promoter (AID 2282964). The note with it: HepG2 Attagene CIS-factorial TA basal promoter reporter; actives raise or lower the signal. In outline: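 Steps: transfect HepG2 with MRTUs; dose 24 h; isolate RNA, DNase-treat, reverse-transcribe; PCR and FAM-label reporter cDNA; digest with HpaI 2h at 37 C; run capillary electrophoresis. Activity fitted both directions against DMSO.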

Assay [18] is described as follows: ATG_PPRE_CIS: Attagene CIS-FACTORIAL HepG2 Assay for human Peroxisome Proliferator-activated Response Element (PPRE) (AID 2282958). As to conditions: HepG2 PPRE cis-element reporter, Attagene transcription factor profiling; actives raise or lower the signal. In a few lines:
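Transcript-level reporter induction in transfected HepG2 cells after 24 h chemical exposure, quantified by fluorescence from RT-PCR products separated by capillary electrophoresis.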

Paired box protein Pax-6 (Homo sapiens), sequence (P26367 whole entry, looked up): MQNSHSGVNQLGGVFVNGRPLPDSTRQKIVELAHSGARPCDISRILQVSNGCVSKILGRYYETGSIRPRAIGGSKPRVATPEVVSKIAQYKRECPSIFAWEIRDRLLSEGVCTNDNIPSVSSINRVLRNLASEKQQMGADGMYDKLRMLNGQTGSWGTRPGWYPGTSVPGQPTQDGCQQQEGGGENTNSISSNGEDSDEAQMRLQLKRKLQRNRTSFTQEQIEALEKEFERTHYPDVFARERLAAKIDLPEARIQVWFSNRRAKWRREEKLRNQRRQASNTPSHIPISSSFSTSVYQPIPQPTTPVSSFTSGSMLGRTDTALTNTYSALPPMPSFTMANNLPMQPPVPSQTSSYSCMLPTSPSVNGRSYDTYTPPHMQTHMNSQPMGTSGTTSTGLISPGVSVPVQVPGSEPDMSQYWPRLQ
Hypoxia-inducible factor 1-alpha (Homo sapiens), sequence (Q16665 whole entry, looked up): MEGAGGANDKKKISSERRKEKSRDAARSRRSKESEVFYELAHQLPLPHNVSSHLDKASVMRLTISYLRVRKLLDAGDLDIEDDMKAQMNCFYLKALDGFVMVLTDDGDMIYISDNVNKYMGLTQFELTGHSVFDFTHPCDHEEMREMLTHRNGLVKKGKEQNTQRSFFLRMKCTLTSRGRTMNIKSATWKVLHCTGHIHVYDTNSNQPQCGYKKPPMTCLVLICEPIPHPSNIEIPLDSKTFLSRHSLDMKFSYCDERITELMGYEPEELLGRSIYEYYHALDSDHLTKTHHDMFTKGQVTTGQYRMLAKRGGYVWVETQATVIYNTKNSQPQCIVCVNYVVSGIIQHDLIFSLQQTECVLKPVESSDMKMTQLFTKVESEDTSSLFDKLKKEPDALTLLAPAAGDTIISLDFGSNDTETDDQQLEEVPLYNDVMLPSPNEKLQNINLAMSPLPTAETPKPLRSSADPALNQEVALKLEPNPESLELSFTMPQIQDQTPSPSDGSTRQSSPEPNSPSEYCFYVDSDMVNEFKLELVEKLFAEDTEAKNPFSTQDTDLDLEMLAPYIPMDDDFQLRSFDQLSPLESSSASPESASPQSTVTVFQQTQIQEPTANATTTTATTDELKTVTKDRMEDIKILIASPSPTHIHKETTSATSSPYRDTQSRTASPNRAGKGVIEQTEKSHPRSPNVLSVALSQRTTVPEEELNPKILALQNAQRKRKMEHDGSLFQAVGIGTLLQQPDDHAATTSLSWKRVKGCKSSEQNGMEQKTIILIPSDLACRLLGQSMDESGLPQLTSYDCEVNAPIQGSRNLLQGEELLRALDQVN
Signal transducer and activator of transcription 3 (Homo sapiens), sequence (P40763 whole entry, looked up): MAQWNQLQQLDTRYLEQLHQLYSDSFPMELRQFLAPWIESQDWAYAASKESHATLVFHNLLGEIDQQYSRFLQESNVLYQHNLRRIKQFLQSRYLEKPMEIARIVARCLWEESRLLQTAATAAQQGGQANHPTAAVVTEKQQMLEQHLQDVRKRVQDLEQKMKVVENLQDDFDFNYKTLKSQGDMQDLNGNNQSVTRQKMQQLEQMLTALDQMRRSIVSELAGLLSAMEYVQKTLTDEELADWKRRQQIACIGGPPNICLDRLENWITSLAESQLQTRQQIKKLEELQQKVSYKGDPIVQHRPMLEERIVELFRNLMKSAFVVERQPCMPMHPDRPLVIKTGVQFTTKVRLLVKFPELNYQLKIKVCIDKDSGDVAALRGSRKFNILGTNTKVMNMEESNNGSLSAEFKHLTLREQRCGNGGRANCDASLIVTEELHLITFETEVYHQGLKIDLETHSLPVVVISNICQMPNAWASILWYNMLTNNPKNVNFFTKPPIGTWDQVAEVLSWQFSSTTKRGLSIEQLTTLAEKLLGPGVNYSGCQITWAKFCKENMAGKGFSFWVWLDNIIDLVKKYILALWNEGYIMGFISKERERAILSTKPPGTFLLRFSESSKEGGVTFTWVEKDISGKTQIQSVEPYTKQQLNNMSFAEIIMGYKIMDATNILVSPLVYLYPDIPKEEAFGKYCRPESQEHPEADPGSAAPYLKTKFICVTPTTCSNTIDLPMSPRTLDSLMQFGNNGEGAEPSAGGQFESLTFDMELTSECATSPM
Transcription factor Sp1 (Homo sapiens), sequence (P08047 whole entry, looked up): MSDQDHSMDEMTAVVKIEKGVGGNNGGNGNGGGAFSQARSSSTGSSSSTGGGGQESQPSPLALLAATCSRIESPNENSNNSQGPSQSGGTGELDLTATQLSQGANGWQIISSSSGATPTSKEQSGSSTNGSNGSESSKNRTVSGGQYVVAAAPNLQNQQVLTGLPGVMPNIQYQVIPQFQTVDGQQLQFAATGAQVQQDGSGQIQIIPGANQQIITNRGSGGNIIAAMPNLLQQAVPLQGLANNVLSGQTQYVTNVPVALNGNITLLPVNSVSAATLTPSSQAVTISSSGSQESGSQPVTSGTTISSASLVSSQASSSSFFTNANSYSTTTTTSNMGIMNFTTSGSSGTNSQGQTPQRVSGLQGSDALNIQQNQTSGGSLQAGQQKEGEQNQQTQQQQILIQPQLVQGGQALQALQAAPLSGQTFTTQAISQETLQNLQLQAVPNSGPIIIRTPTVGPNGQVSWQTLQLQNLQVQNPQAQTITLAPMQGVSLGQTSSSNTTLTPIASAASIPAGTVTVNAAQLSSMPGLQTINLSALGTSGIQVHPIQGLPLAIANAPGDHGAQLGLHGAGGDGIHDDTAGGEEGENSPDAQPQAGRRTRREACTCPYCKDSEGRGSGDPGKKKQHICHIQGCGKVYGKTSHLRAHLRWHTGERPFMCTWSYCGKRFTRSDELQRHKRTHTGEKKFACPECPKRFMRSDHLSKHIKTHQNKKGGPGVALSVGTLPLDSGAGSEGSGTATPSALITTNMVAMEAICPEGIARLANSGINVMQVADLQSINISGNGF
Hepatocyte nuclear factor 6 (Homo sapiens), sequence (Q9UBC0 whole entry, looked up, the tested form may be a part): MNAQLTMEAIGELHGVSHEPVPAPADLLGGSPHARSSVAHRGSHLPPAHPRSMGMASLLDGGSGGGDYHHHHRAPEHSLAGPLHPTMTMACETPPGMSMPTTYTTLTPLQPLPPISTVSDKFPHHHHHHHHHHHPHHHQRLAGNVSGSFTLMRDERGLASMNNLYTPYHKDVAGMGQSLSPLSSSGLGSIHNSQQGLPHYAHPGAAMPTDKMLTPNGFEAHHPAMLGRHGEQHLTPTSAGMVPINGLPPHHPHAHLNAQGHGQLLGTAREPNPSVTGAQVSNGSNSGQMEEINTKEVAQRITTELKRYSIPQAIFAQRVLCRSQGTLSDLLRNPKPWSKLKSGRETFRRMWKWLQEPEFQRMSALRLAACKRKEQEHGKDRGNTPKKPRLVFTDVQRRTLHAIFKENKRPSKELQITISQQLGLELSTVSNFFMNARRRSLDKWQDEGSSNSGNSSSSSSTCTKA

The AC50 is the concentration at which the activity in the assay is half-maximal. As for `CC(=O)OC/C=C(C)/C=C/C=C(C)/C=C/C1=C(C)CCCC1(C)C`, the AC50 is 159 µM (active) in [1]; 72.8 µM (active) in assay [2]; 155 µM (active) in assay [7]; 100 µM (active) in [8]; 72.2 µM (active) in [10]; 0.426 µM (active) in assay [11]. The AC50 was 138 µM (active) in assay [13], 172 µM (active) in assay [14] and 100 µM (active) in assay [15]. In addition, the outcome in [3], in assay [4], in assay [5], in assay [6], in [9] and in assay [12] was inactive. In addition, the result in assay [16] and in [17] was inactive.
In the case of `Nc1cc([N+](=O)[O-])ccc1C(=O)O`, the result in [1], in [3], in assay [4], in assay [5], in [6] and in [9] was inactive. Further, the outcome in [10], in [12], in assay [13], in assay [15] and in assay [17] was inactive. Moreover, the AC50 in assay [7] was 75 µM (active); in assay [8] it was 71 µM (active); in assay [11], 64.5 µM (active).
On to `O=[N+]([O-])c1cc(N(CCO)CCO)ccc1NCCO`, for which the result in assay [1], in assay [2], in [3], in assay [4], in [5] and in [7] was inactive. Moreover, the call in assay [8], in assay [10], in assay [11], in assay [12], in assay [13] and in [14] was inactive. Further, the compound was classed as inactive in [15], in assay [16] and in assay [17].
With `CCCCCCCC1CCCC1=O` (centres undefined), the compound was called inactive in assay [1], in assay [2], in assay [3], in assay [4], in assay [6] and in assay [7]. For the same compound, the result in assay [8], in assay [10], in assay [12], in [13], in assay [14] and in [15] was inactive. Besides, the outcome in assay [16] and in assay [17] was inactive. In assay [11], the AC50 was 27.9 µM (active).
Turning to `CCC(C)C1CCCCC1=O` (centres undefined), the outcome in assay [1], in [3], in [4], in assay [5], in [6] and in assay [7] was inactive. In addition, the outcome in [8], in assay [9], in assay [10], in assay [11], in assay [18] and in [12] was inactive. Moreover, the call in assay [13], in assay [15], in [16] and in assay [17] was inactive.
Turning to `CCC(C)(C)C1CCC(=O)CC1`, the result in [1], in assay [2], in assay [3], in [4], in assay [6] and in [7] was inactive. Further, the call in assay [8], in assay [10], in [18], in [12], in assay [13] and in assay [14] was inactive. Also, the result in [16] and in assay [17] was inactive. In addition, the AC50 in assay [11] was 5.24 µM (active).
Consider `C=C(C)C(=O)OCCN(C)C`, for which the call in assay [1], in assay [3], in assay [4], in assay [6], in assay [7] and in assay [8] was inactive. Also, the result in [9], in assay [10], in assay [11], in assay [18], in assay [12] and in assay [13] was inactive. In addition, the compound was called inactive in assay [15], in assay [16] and in assay [17].
Turning to `CC(=O)CCC=C(C)CCC=C(C)C`, the compound was called inactive in assay [1], in assay [3], in assay [4], in [5], in assay [6] and in assay [7]. For the same compound, the compound was classed as inactive in assay [8], in [12], in [13], in assay [14], in assay [15] and in assay [16]. Further, the outcome in assay [17] was inactive. For the same compound, the AC50 in assay [11] was 6.98 µM (active).
On to `CN(C)C`, for which the compound was classed as inactive in assay [1], in assay [3], in assay [4], in [5], in assay [6] and in assay [7]. Further, the outcome in [8], in assay [10], in [11], in assay [13], in [14] and in assay [15] was inactive. Moreover, the outcome in assay [16] and in assay [17] was inactive.
Consider `c1ccc(Sc2ccccc2)cc1`, for which the call in assay [1], in assay [2], in assay [3], in [4], in assay [7] and in [8] was inactive. Besides, the call in [10], in assay [12], in assay [13], in [14], in assay [15] and in [16] was inactive. The outcome in [17] was inactive. Moreover, the AC50 in assay [11] was 62.7 µM (active).
